Screening results: PubChem BioAssay, National Center for Advancing Translational Sciences (NCATS)
BAZ2B block: qHTS Assay for Inhibitors of BAZ2B. AlphaScreen BAZ2B-H3K14Ac peptide displacement. 360,000 tested, 4.4% active. Bromodomain adjacent to zinc finger domain protein 2B (Homo sapiens), Q9UIF8. Potency, µM (series often up to 114 µM), hits mostly inhibitors; also: nearly all actives have a fitted effect of over 60% in size
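Protein-peptide AlphaScreen: BAZ2B 50 nM, b-H3K14Ac 50 nM, 1x PBS pH 7.4 + 0.01% Tween-20. Preincubation 30 min RT; cpd 30 min RT (top 110 uM); beads 20 min RT, light-protected.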
JMJD2A Tudor: qHTS Assay for Inhibitors of JMJD2A-Tudor Domain; 390,000 tested, 4.4% active; AID 504339, 2011; Lysine-specific demethylase 4A (Homo sapiens), O75164; Potency, µM (series often up to 114 µM), actives largely listed as inhibitors; AlphaScreen JMJD2A-Tudor / H3K4me3 peptide binding; also: nearly all actives have a fitted effect of over 50% in size
HP1b binding inh: HTS for Inhibitors of HP1-beta Chromodomain Interactions with Methylated Histone Tails; Chromobox protein homolog 1 (Homo sapiens), P83916; AlphaScreen HP1-beta / biotin-H3K9me3 peptide binding; Potency, µM (highest dose often 114 µM), most hits filed as inhibitors; 390,000 tested, 0.56% active; also: nearly all actives have a fitted effect of over 70% in size
Target sequence (P83916 whole entry, looked up): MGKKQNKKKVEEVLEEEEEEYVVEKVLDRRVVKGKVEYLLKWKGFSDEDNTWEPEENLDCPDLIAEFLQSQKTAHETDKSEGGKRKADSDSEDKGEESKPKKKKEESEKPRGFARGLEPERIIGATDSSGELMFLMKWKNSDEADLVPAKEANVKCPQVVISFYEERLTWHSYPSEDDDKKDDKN
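AlphaScreen: HP1-beta (50 nM) preformed 30 min with biotin-H3(1-18)K9me3 peptide (50 nM) in PBS pH 7.4, 0.01% Tween-20. Compound added for 30 min at RT, then streptavidin donor/nickel chelate acceptor beads (10 ug/mL) for 30 min.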
L3MBTL1 inh: qHTS Assay for the Inhibitors of L3MBTL1 | Lethal(3)malignant brain tumor-like protein 1 (Homo sapiens), Q9Y468 | AlphaScreen L3MBTL1–H3K9me1 peptide binding | Potency, µM (highest dose often 57.1 µM), hits mostly inhibitors | 230,000 tested, 0.66% active | AID 485360, 2010; also: nearly all actives have a fitted effect of over 60% in size
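AlphaScreen proximity signal between nickel-chelate acceptor and streptavidin donor beads (final 10 ug/mL) reports binding of 50 nM L3MBTL1 to 75 nM biotin-H3 K9me1 peptide; complex incubated with compounds 30 min at room temperature; cefsulodin titration as control.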
Sfp PPTase inh: qHTS Assay for Inhibitors of Bacillus subtilis Sfp phosphopantetheinyl transferase (PPTase) | 4'-phosphopantetheinyl transferase ffp (Bacillus subtilis), Q9F4F7 | 310,000 tested, 3.5% active | Potency, µM, actives largely listed as inhibitors | Biochemical Sfp PPTase activity, qHTS;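 also: the enzyme is Sfp with the accession as filed and its product quenches rhodamine fluorescence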
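Fluorescence-quenching assay with 15 nM Sfp, 5 uM rhodamine-CoA and 12.5 uM BHQ-2-labelled ybbR peptide in pH 7.6 Hepes/MgCl2 buffer. Enzyme was pre-incubated with compound for 15 min at room temperature. Rate was taken from the 30-min fluorescence change (525/598 nm).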
G9a block: qHTS Assay for Inhibitors of Histone Lysine Methyltransferase G9a. 350,000 tested, 8.8% active. Histone-lysine N-methyltransferase EHMT2 (Homo sapiens), Q96KQ7. Potency, µM (highest dose often 102 µM), usual class: inhibitors. G9a H3K9 monomethylation, AlphaScreen, 2 h; also: nearly all actives have a fitted effect of over 75% in size
Target sequence (Q96KQ7 913-1193 limits assumed): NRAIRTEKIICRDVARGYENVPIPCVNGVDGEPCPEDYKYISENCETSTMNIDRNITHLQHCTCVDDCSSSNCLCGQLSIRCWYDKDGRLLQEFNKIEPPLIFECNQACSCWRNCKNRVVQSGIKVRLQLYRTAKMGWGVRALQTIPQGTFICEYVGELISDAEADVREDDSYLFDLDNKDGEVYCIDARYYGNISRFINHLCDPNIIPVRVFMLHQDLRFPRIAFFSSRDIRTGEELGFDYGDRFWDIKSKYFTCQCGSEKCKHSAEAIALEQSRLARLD
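G9a (20 nM) preincubated 15 min RT with compounds, then 500 nM biotinylated H3K9 peptide and 20 uM SAM added; 2 h RT reaction. Monomethyl-H3K9 product detected by AlphaScreen with anti-H3K9me1 antibody, streptavidin donor and anti-rabbit IgG acceptor beads.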
Hits are given with their value; n = inactive; u = inconclusive; x = no result given; [ ] = remark or other dose. Shown are actives, neighbours in structure and some others; about 12% of the full set was active somewhere. Calls follow the shape of the dose curve; as a rule, active = well fitted curve in the direction sought with a large enough effect; inconclusive = small, poorly fitted or top-dose-only effect, or another doubt; inactive = no such curve, though single readings can be large; an effect the other way counts as inactive or inconclusive.

SMILES	BAZ2B block	JMJD2A Tudor	HP1b binding inh	L3MBTL1 inh	Sfp PPTase inh	G9a block
CCN(CCO)C1CC(=O)N(c2ccccc2C)C1=O (stereo not drawn)	n	40µM	n	n	n	4µM
CCC/C(=N/Nc1ccc(Cl)cc1)c1cnnc(-c2ccccc2)n1	x	n	n	x	x	x
CC(C)C[C@@H](CN)NC(=O)c1nc[nH]c1C(=O)N[C@@H](C)C(=O)CNC[C@H](CC(C)C)NC(=O)c1nc[nH]c1C(=O)N[C@@H](CC(=O)O)C(=O)O	x	79µM	n	x	x	x
CN(C)c1nc(NCc2ccccc2)nc(N/N=C/c2ccc3c(c2)OCO3)n1	u	n	n	n	n	50.1µM
O=C(CN1C(=O)C2C3C=CC(C3)C2C1=O)OCC(=O)c1ccc([N+](=O)[O-])cc1 (stereo not drawn)	n	n	n	x	u	39.8µM
CCc1ccc(Nc2nc3ccccc3nc2NS(=O)(=O)c2ccccc2)cc1	n	n	n	x	x	n
Cc1cccc(OCC(=O)N2CCN(C(=O)COc3ccc(Cl)cc3)CC2)c1	n	n	n	x	n	n
CC(C)OC(C)C	x	x	x	x	n	x
CCN(CC)c1ccc(S(=O)(=O)N2CCCCC2)cc1NC(=O)C1CCC1	u	n	n	n	x	n[0.501 µM]
NS(=O)(=O)c1ccc(-c2ccc(/C=C3\C(=O)Nc4ccccc43)o2)cc1	n	x	x	n	n	x
Cc1cc(Cl)cc(Br)c1OCCNCC(C)O (stereo not drawn)	n	n	n	n	n	n[12.7 µM]
CCCc1nnc(NC(=O)CCC(=O)NCc2ccc(OC)cc2)s1	n	n	n	n	n	n
COCCn1nnnc1C(c1cc2cc(OC)ccc2[nH]c1=O)N1CCC(Cc2ccccc2)CC1 (stereo not drawn)	n	n	n	n	n	n[12.7 µM]
CN(C)S(=O)(=O)c1cccc(NC(=S)N/N=C/C2CC=CCC2)c1 (stereo not drawn)	n	12.6µM	n	n	n	5.62µM
Cc1ccc(Nc2nnc(SC/C(O)=C(\C#N)c3nc4ccccc4[nH]3)s2)c(C)c1	n	n	n	n	n	7.1µM
Cc1ncc(N=Nc2ccccc2Cl)c(-c2ccccc2)n1	11.2µM	50.1µM	15.8µM	u	n	u
COc1ccc(N2CCN(C(=O)CN3C(=O)NC(c4ccc(OC)cc4)(c4ccc(OC)cc4)C3=O)CC2)cc1	n	u	n	x	n	x
Cc1cc(-c2cccc([N+](=O)[O-])c2)nc2ccc3ccccc3c12	n	n	n	n	n	n[12.7 µM]
COc1ccc(S(=O)(=O)CC(=O)Nc2nnc(C(F)(F)F)s2)cc1	n	n	n	x	n	n
C[C@@H](C(=O)NCc1ccco1)N1C(=O)N2CCc3c([nH]c4ccccc34)[C@@]2(C)C1=O	50.1µM	n	n	n	n	u
Cc1cc(C)c2sc(N(CCN(C)C)C(=O)CCS(=O)(=O)c3ccccc3)nc2c1	n	u	n	x	n	40µM
C[N+]12CCCC[C@@H]1CCC(=C(c1cccs1)c1cccs1)C2 (stereo partly drawn)	x	x	x	x	n	n[12.7 µM]
CCc1cc(OCCCCNCc2ccccc2)ccc1Cl	u	6.3µM	n	n	n	u
CCOc1ccc(-c2nc(=S)[nH][nH]2)cc1	n	7.08µM	n	n	u	1.41µM
Cc1cccc(C(=O)NCCCNC(=O)c2cccc(C)c2)c1	n	n	n	x	u	n
SMILES	BAZ2B block	JMJD2A Tudor	HP1b binding inh	L3MBTL1 inh	Sfp PPTase inh	G9a block
CCN(CC)CCOC(=O)[C@@H](Cc1cccc2ccccc12)C[C@@H]1CCCO1	x	x	x	x	n	n[21.5 µM]
Cc1ccc(C(=O)NCCc2c[nH]c3ccccc23)c(C)c1	50µM	n	n	x	n	n
Cc1ccc(CNC(=O)CCn2cc(-c3ccc(C)cc3)nc2-c2ccncc2)cc1	u	n	n	n	n	45µM
Cc1cc(N2C(=O)C(O)=C(C(=O)c3ccc(C)o3)C2c2ccc([N+](=O)[O-])cc2)no1 (stereo not drawn)	n	n	n	x	n	45µM
O=C(CC1C(=O)NCCN1Cc1ccc(F)cc1)NC1CCCCCCC1 (stereo not drawn)	n	n	n	x	n	50µM
CCCN1C(=O)c2cc(C(=O)O)ccc2C1O (stereo not drawn)	56µM	89µM	n	n	n	u
COc1ccc(CNC(=O)CSc2nc(-c3ccccc3)cc(-c3cccs3)c2C#N)cc1	n	n	n	x	n	n
O=C(OCc1nc(-c2ccccc2Cl)no1)c1ccco1	n	n	n	n	x	n[12.7 µM]
Cc1cccc(C(=O)n2nc(-c3ccco3)nc2NCc2ccccc2)c1	n	n	n	x	x	n
COC(=O)CCCN1C(=O)c2cccc3cccc(c23)C1=O	45µM	n	n	n	n	n
O=[N+]([O-])c1ccccc1COc1ccc(Cl)c2cccnc12	n	n	n	x	n	n[2.33 µM]
CS(=O)(=O)c1ccccc1-c1nnc(NC(=O)c2cccc(N3C(=O)CCC3=O)c2)o1	79.4µM	2.51µM	n	n	x	u
C/C(=N\Nc1nc(C(C)(C)C)cs1)c1ccc(O)cc1	u	u	n	n	50µM	32µM
Cc1noc(C)c1-c1ccc2ncnc(NC(C)c3ccccc3)c2c1 (stereo not drawn)	x	n	x	x	n	x
COc1cccc(Nc2nc(Nc3ccc(Cl)c(C(=O)O)c3)nc(C)c2[N+](=O)[O-])c1	50µM	u	n	n	x	u
O=C(CSc1ccc(-c2ccccn2)nn1)NC1CCCC1	3.2µM	3.2µM	n	x	n	n
O=C(NCc1ccco1)c1cccc2c1C(=O)c1ccc(N3CCC(Cc4ccccc4)CC3)cc1S2(=O)=O	x	n	n	n	x	x
Cc1ccc(S(=O)(=O)N2CCC(C(=O)C3C(=O)CCCC3=O)CC2)cc1	n	n	n	x	n	n
COC(=O)C/C=C\[C@H](C)[C@@H](OCc1ccccc1Br)C(C)C	x	x	x	x	n	x
O=C(c1ccccc1Oc1ccccc1)N1CCN(c2ccccc2)CC1	n	n	n	n	n	40µM
COc1ccc(C(=O)N2CCCCC2CCN2CCOCC2)cc1 (stereo not drawn)	n	n	n	x	x	n
CN(C)S(=O)(=O)c1cccc(C(=O)OCC(=O)Nc2sccc2C#N)c1	n	n	n	x	79µM	n
